These results are taken from ChEMBL document CHEMBL4513216, “Probing the Open Global Health Chemical Diversity Library for Multistage-Active Starting Points for Next-Generation Antimalarials” (ACS Infect Dis, 2020).

Out of some 69,000 compounds screened, about 8,600 (12%) showed an effect of 50% or more. The sample holds strong results, similar compounds and a random draw of the others, so the mix is not that of the screen.

In this test the test system is Plasmodium berghei. Nature of the test: Screen against P. berghei liver stage (PbLuc), transformed with Luciferase, at 10uM. As to conditions: tested at 10 uM. The format is functional, HepG2.
Consider `CNC(=O)CS(=O)(=O)C1CCN(S(=O)(=O)c2ccccc2Br)CC1`, for which the INHIBITION is -26.6%. On to `Cc1cc(NC(=O)NCC2CCN(C(C)C)C2)no1` (centres undefined), for which the INHIBITION worked out at -25.8%. Consider `CN(C)c1nccc(C2CCN(C(=O)CO)CC2)n1`, for which the INHIBITION was -37%.

Take `OCCOCCNCC1(c2ccc(F)cc2)CCOC1` (centres undefined): the INHIBITION turned out to be 31.6%. Take `CCS(=O)(=O)N1C[C@@H](Oc2ccccn2)[C@H]2OCCC[C@H]21`: the INHIBITION is -14.4%. Next, `Cc1cc(NC(=O)C(c2cccc(F)c2)N2CCOCC2)sn1` (centres undefined): -22.8%; `Fc1ccc(CN2CCOC[C@H](Oc3cccnc3)C2)cc1`: 38.1%; `c1ccc(-n2ccc(CN3CCCC3Cn3cncn3)n2)cc1` (centres undefined): 9.64%.

Regarding `O=C(O)c1cc(S(=O)(=O)Nc2ccc(F)cc2Cl)cc2c1OCCO2`, the INHIBITION is on record as 23.5%. Next, `COCC(=O)NCc1cc(=O)n2c(n1)CN(Cc1ccsc1)CCC2`: 41.5%; `CN(c1ncc(C(N)=O)cc1Cl)C1CCC(c2ccccc2)CC1` (centres undefined): 38.1%; `Cc1cc(C)n(CCCNC(=O)[C@@H](C)NC(=O)OC(C)(C)C)n1`: 15.8%. Next, `Cc1occc(=O)c1OCc1noc(C(=O)NC2CCCC2)n1`: 6.67%; `O=C1CN(C(=O)C2CCCCC2)CC(O)CN1Cc1ccco1` (centres undefined): -11.1%.

As to `COc1cc(F)cc(NC(=O)NCc2cccc(N(C)C)n2)c1`, the INHIBITION came out at 55.3%. Next, `CCOCC1CN(C(=O)Cc2ccccn2)Cc2c1cnn2CC` (centres undefined): 42.7%.

As for `COc1cccc(CN2CCCCC2c2n[nH]cc2-c2cc(C)no2)c1` (centres undefined), the INHIBITION amounted to 25.8%. Next, `COc1cc(Cl)cc(CN2CCCC(N3CCCC3)C2)c1OC` (centres undefined): 77.6%.

Turning to `CCn1cncc1CN1CCN(CC2(c3ccc(C)cc3)CC2)CC1`, the INHIBITION is recorded as -29.9%. Consider `Cc1ccc(C2CCCN2CC(=O)N(CCC#N)c2ccccc2)cc1` (centres undefined), for which the INHIBITION is on record as 62.8%.

In the case of `CC(=O)N1CCCC(C(=O)N2CCN(c3cnn(C)c(=O)c3)CC2)C1` (centres undefined), the INHIBITION turned out to be 16.6%. Next, `O=C(CCc1cccs1)N1CCCC(N2CCNC2=O)C1` (centres undefined): 11.6%; `CCOC(=O)CNC(=O)NCc1cccn1Cc1ccccc1C`: -21.3%.

As to `CCOCCN1Cc2cnn(C)c2C(COCC)C1` (centres undefined), the INHIBITION is given as 42.7%. Next, `CCOCC1CN(C(=O)c2cccs2)Cc2cnn(CC3CC3)c21` (centres undefined): 14.6%. Consider `Cc1ccc(NC2CCN(C(=O)c3n[nH]c4ccccc34)CC2)nn1`, for which the INHIBITION was 11%. With `Cc1csc(Nc2nccnc2C2CCCN2CC(N)=O)n1` (centres undefined), the INHIBITION is on record as -13.7%.

Take `COc1cccc(NC(=O)CC2Cn3ncnc3NC2=O)c1` (centres undefined): the INHIBITION stood at 25.9%.

As to `COC(=O)C(NC(=O)c1cc(F)cc(F)c1)c1cccnc1` (centres undefined), the INHIBITION is 55.4%. Take `Cc1ccc2c(cnn2CCC(=O)NCc2csc(C3CC3)n2)c1`: the INHIBITION is recorded as 26.9%.

As for `Cn1cc(NS(=O)(=O)c2ccc3c(c2)CCCC3)ccc1=O`, the INHIBITION is reported as 81.1%.

Turning to `Cc1nnc(N2CCOC(CN(C)C)C2)c(C#N)c1C` (centres undefined), the INHIBITION worked out at 49.25%. Next, `COCc1nc2cc(NCc3cc[nH]n3)ccc2o1`: 67.1%; `Cc1cc(C)n(C2CCN(Cc3c(-c4cc(C)on4)nn(C)c3Cl)C2)n1` (centres undefined): 28.5%; `COCCN(C)C[C@@H]1CN(C(=O)c2ccc(O)c(Cl)c2)C[C@@H]1CO`: 46.1%. Take `CN1C[C@H](NC(=O)c2cscn2)[C@@H]2OCCC[C@@H]21`: the INHIBITION is given as 35.8%. With `Cc1nc(N(C)C)nc(C)c1NC(=O)c1ccccc1F`, the INHIBITION is reported as 64.3%. Next, `CCN1CCCCC1C(=O)N1CCN(C(=O)OC)CC1` (centres undefined): 29.9%. Next, `O=C1CCC(c2nc(C3CCN(C(=O)C4CC4)CC3)no2)N1` (centres undefined): 14%; `O=C(c1ccccn1)N(CCO)Cc1cc(Br)ccc1F`: -0.759%; `Cc1nc(CN2CCCC(NCc3ccc(C(N)=O)cc3)C2)no1` (centres undefined): 11.2%.

For `CCN(CC)Cc1nc2c(o1)CN(C(=O)c1ccncc1F)C2`, the INHIBITION is given as 3.17%. For `CCc1nnc2n1CC(CNc1cnc3ccccc3n1)CC2` (centres undefined), the INHIBITION is reported as 27.6%. Turning to `Cc1nc(CN2CCN(C(=O)C(c3ccccc3C)N(C)C)CC2)no1` (centres undefined), the INHIBITION was 6.66%.

As for `NC(=O)c1ccc(-n2ccnc2C2CC2)cc1N1CCCC1`, the INHIBITION stood at 36.3%. Next, `Cn1cc(C(=O)NCCc2csc(-c3ccccc3)n2)ccc1=O`: -8.92%. Next, `COCCCNC(=O)CN(C)C(=O)c1cc(Cl)ccc1O`: -15.8%.

For `CSc1cccc(NC(C)C(=O)Nc2nccs2)c1` (centres undefined), the INHIBITION was determined as 44.4%. As to `C[C@@H]1CN(C(=O)CCN2CCCC2)CC[C@@]1(O)C1CCOCC1`, the INHIBITION turned out to be 25.4%. Take `Cc1nc(-c2ccccc2)ccc1C(=O)N1CCn2c(C)nnc2C1`: the INHIBITION is -0.758%. Next, `CS(=O)(=O)NCCCN1CCCC1c1cccc(Br)c1` (centres undefined): -5.25%; `CCN(Cc1ccc(C)o1)C(=O)C(C)n1ccnc1C(C)C` (centres undefined): 13%; `Cc1ccc(N2CCN(C3CCc4ccccc4C3)CC2)nn1` (centres undefined): 53.9%. As for `Cc1ccc(C(=O)NCCCNS(C)(=O)=O)cc1-n1cccc1`, the INHIBITION was 51.3%.
